The values below come from PubChem BioAssay AID463173 (ICCB-Longwood Screening Facility, Harvard Medical School, 2010).

Screen size: about 52,000 compounds; about 4,300 (8.3%) were called active. The sample holds actives, similar compounds and a random draw of the others, so the mix is not that of the screen. Cut-off read from the data, not from the text of the source: active = survival mostly below about 52% (no sharp cut-off); inactive = mostly above about 56%.

This experiment deals with DeltatarO mutant. The experiment can be described thus: growth inhibition of S. aureus wild type versus tarO mutant, primary screen, teichoic acid synthesis inhibitors, RN4220, OD600 (AID 463173). The settings on record: OD600, 18 h, stronger effect = lower value, screened at 18.75 µg/mL (by protocol).
`CCOc1ccc(Nc2cc(C(=O)NCc3ccccc3Cl)c3ccccc3n2)cc1`: the survival is 86% (inactive). In the case of `Cc1ccc(NC(=O)Cn2ccn(-c3ccccc3)c(=O)c2=O)cc1`, the survival is 56% (active). For `Cc1cc(C)cc(NC(=O)C2CCN(c3nc4ccccc4nc3C(F)(F)F)CC2)c1` the value was 93% (inactive); for `COc1ccc(CNc2nc3ccccc3c3nc(-c4ccccc4)nn23)cc1`, 35% (active).

`Cc1ccc2nc3sc(C(=O)Nc4ccc(F)cc4)cc3cc2c1`: the survival is 37% (active). Regarding `O=C(NCc1ccccc1Cl)c1ccc(Cn2c(=O)c3cccn3c3cccnc32)cc1`, the survival is 103% (inactive). For `O=C(CCCCn1c(=O)c2ccccc2n(Cc2ccccc2F)c1=O)NCc1ccccc1Cl` the value was 97% (active); for `COC(=O)c1cc(OC)c(OC)cc1NC(=O)c1ccc2c(c1)CCN2S(C)(=O)=O`, 37% (active); for `COc1ccc2sc(N)nc2c1`, 93% (inactive). For `O=C(NC1CCCCCC1)C1CCN(C(=O)N2CCOc3ccccc32)CC1` the value was 76% (inactive); for `COc1ccc(C2(C(=O)O)CCCC2)cc1OC`, 107% (inactive); for `CCOc1ccc(NC(=O)c2c(NC(=O)c3cccc(C)c3)sc3c2CCC3)cc1`, 160% (inactive). On to `COc1ccc(NC(=O)CSc2nnc(-c3cccs3)o2)cc1`, for which the survival is 54% (inactive). With `COc1ccc(N2CCN(C(=O)Cc3coc4ccc(C)cc34)CC2)cc1`, the survival is 105% (inactive). Take `CCCc1cc(=O)[nH]c(SCc2nc(-c3ccc(C)cc3)no2)n1`: the survival was 78% (inactive). For `Cc1ccc(Cl)cc1N1CCN(C(=O)C(C)n2ncn3cccc3c2=O)CC1` (stereo unspecified) the value was 66% (inactive); for `CCC(Sc1nc2ccccc2c2nc(-c3ccccc3)nn12)C(=O)Nc1cccc(OC)c1` (stereo unspecified), 94% (inactive). As for `Cc1nc2ccc(S(=O)(=O)CCC(=O)Nc3ccc(C)c(C)c3)cc2s1`, the survival was 107% (inactive). With `Cc1oc(C)c2c(=O)cc(-c3ccc4c(c3)OCO4)cc(OC(=O)c3ccccc3Br)c12`, the survival was 106% (inactive). As for `O=C(Nc1sc2c(c1C(=O)Nc1cccc(Cl)c1)CCCC2)c1cccs1`, the survival is 159% (inactive).

In the case of `CCn1c(CN2CCC(C)CC2)nc2cc(NC(=O)COc3ccc([N+](=O)[O-])cc3)ccc21`, the survival was 82% (inactive). Consider `COc1ccc(C(=O)NCC(c2ccc(N(C)C)cc2)N2CCc3ccccc32)cc1` (stereo unspecified), for which the survival was 118% (inactive). Then `CCCCn1c(=N)n(CCCOc2ccc(F)cc2)c2ccccc21`, with 48% (inactive). Consider `Cc1ccc(CCNC(=O)CCSCc2ccccc2Cl)cc1`, for which the survival is 20% (active). Then `Cc1ccc(C(=O)N2CCC(C)CC2)cc1NC(=O)c1nsc2ccccc12`, with 96% (inactive); and `CC(C)c1ccc2c(c1)NC(c1ccc(F)cc1)=NC(c1cccs1)=N2`, with 45% (active). Regarding `CC1=C(C(=O)Nc2c(C)cc(C)cc2C)C2(CCN(C(C)C)CC2)OC1=O`, the survival was 112% (inactive). Regarding `O=C(CSc1n[nH]c(-c2ccccc2)n1)N1CCN(c2ccc(F)cc2)CC1`, the survival is 65% (inactive). For `COc1cc(C(=O)Nc2c(C(=O)Nc3ccccc3F)oc3ccccc23)cc(OC)c1OC` the value was 52% (inactive); for `Cc1ccc(C)c(N2CCN(Cc3csc(C)c3)CC2)c1`, 119% (inactive). In the case of `COc1cccc(CNC(=O)c2ccc3c(c2)nc2n3CCC(C)C2)c1` (stereo unspecified), the survival is 72% (inactive). As to `Cn1nc(-c2ccccc2F)c2cc(C(=O)NCc3cccc(Cl)c3)sc21`, the survival was 41% (active). For `O=C(NCCn1cc(SCc2ccc(F)cc2)c2ccccc21)c1c(F)cccc1F` the value was 53% (active); for `CCc1ccc(C(=O)c2cn(CC(=O)Nc3ccc4c(c3)OCCO4)c3ccc(CC)cc3c2=O)cc1`, 72% (inactive); for `Cc1ccc2cccc(NC(=O)c3ccc(-c4ccc(Br)cc4)o3)c2n1`, 59% (active).

`Cc1nc2ccn(Cc3cccs3)c(=O)c2cc1C(=O)N1CCN(c2ccc(F)cc2)CC1`: the survival was 131% (inactive). Then `CCN(CC)C(=O)c1sc2c(c1C)c(=O)n(-c1ccc(C)c(C)c1)c(=O)n2Cc1cc(=O)n2c(C)cccc2n1`, with 49% (inactive). On to `O=C(Nc1ccccc1)N1CCN(C(=O)c2nsc3ccccc23)CC1`, for which the survival is 88% (inactive).

Consider `Cc1ccc(-c2c3c(=O)n(C)c(=O)n(C)c3cn2-c2cc(C)ccc2O)cc1`, for which the survival was 75% (inactive). `Cc1ccc(S(=O)(=O)c2cn(Cc3cccc(C)c3)c3cc4c(cc3c2=O)OCO4)cc1`: the survival is 101% (inactive). For `O=C(NCCC1=CCCCC1)c1ccc2c(c1)sc1nc(-c3ccc(F)cc3)cn12` the value was 63% (inactive). For `CCOc1ccc(NC(=O)c2c(NC(=O)c3ccccc3F)sc3c2CCC3)cc1`, the survival is 155% (inactive).

Consider `CCOC(=O)N1CCC(NC(=O)c2ccc3c(c2)N(Cc2ccccc2)C(=O)c2ccccc2S3(=O)=O)CC1`, for which the survival was 52% (inactive).

As to `CC(C)CCOc1ccc(C(=O)Nc2sc3c(c2C#N)CCCCC3)cc1`, the survival is 127% (inactive).

With `COc1ccc(NC(=O)c2ccco2)cc1NC(=O)c1cccc(F)c1`, the survival was 89% (inactive). `O=C(NC1CCCCC1)c1ccc(CSc2nc3cccnc3n2Cc2cccc(F)c2)cc1`: the survival was 83% (inactive). Take `COC(=O)c1ccccc1NC(=O)Cn1ncc2c(C)n(Cc3ccc(F)cc3)c(C)c2c1=O`: the survival is 52% (inactive). Consider `Cn1c(=O)c2c(-c3ccccc3)n3c(c2n(C)c1=O)C(c1ccco1)Nc1ccccc1-3` (stereo unspecified), for which the survival was 77% (inactive).

With `O=C(NCC(c1cccnc1)N1CCc2ccccc2C1)c1ccc(F)c(F)c1` (stereo unspecified), the survival is 70% (inactive). Take `CC(=O)N1CCC(N(Cc2ccc(C)o2)C(=O)Nc2ccc(C)cc2)CC1`: the survival was 96% (inactive). Consider `CS(=O)(=O)N1CCC(c2nc3c(nnn3Cc3ccc(F)cc3)c(=O)[nH]2)CC1`, for which the survival is 102% (inactive). For `O=S(=O)(Nc1ccc2nc[nH]c2c1)c1ccccc1` the value was 95% (inactive). As to `COc1ccc(NC(=O)CCCc2nnc3n(C(C)C)c(=O)c4sccc4n23)cc1Cl`, the survival is 93% (inactive). For the compound `CC(=O)c1cccc(NC(=O)c2cc3sc(Cl)cc3n2C)c1`, the survival was 122% (inactive).

On to `COc1cc2[nH]c(=O)n(CCCCCC(=O)N3CCN(c4cccc(C(F)(F)F)c4)CC3)c(=O)c2cc1OC`, for which the survival is 83% (inactive).

For `Cc1ccc2nc(Nc3cccc(Cl)c3C)c(-n3nc(C)cc3C)nc2c1`, the survival is 123% (inactive). As to `Clc1ccc(OCc2nc3ccccc3n2Cc2ccccc2)c(Cl)c1`, the survival was 14% (active). As to `CCOC(=O)N1CCC(NC(=O)c2ccc3c(c2)N(Cc2ccccc2C)C(=O)c2ccccc2S3=O)CC1` (stereo unspecified), the survival is 53% (inactive). For `Cc1ccc(C)c(NC(=O)CCCn2nc(C)c3sc4ccccc4c3c2=O)c1`, the survival was 85% (inactive). For the compound `COc1ccc(S(=O)(=O)NCC(c2ccco2)N2CCN(c3ccc(F)cc3)CC2)cc1` (stereo unspecified), the survival is 84% (inactive). Turning to `O=C(CSc1nnc(-c2ccccc2)o1)Nc1ccccc1`, the survival was 82% (inactive).

As for `COc1ccc(NC(=O)C(Cc2ccccc2)NS(=O)(=O)c2ccc3c(c2)CCN3C(C)=O)cc1` (stereo unspecified), the survival is 72% (inactive). For the compound `Cc1cccc(Cc2c(C)nc3nc(SCC(=O)NCc4ccc(F)cc4)nn3c2C)c1`, the survival was 56% (inactive). Then `Cc1ccc(C)c(OCc2nc3ccccc3n2C)c1`, with 59% (inactive); and `CCCCNC(=O)c1cnn2c(C)c(Cc3c(C)cc(C)cc3C)c(C)nc12`, with 102% (inactive). As for `COCc1cc(C)nc2c1C(=O)NC(c1ccc(NC(C)=O)cc1)N2Cc1ccccc1` (stereo unspecified), the survival is 74% (inactive). `CC(C)=CCC(C)(C)C1OCCN1C(=O)Nc1ccccc1` (stereo unspecified): the survival is 95% (inactive).

In the case of `Cc1csc2nc(-c3cccc(NC(=O)C(C)C)c3)cn12`, the survival is 73% (inactive). Regarding `COc1ccc(-n2c(SCc3nc(-c4ccc(C)cc4)no3)nnc2-c2ccccc2)cc1`, the survival is 60% (inactive).

Consider `COC(=O)c1ccc2c(=O)n(CCCCCC(=O)N3CCN(c4cc(Cl)ccc4C)CC3)c(=O)[nH]c2c1`, for which the survival was 129% (inactive). Consider `CCc1ccc(NC(=O)CN2C(=O)C(c3ccc(F)cc3)=NC2(C)C)cc1`, for which the survival was 81% (inactive). As for `N#Cc1ccccc1NC(=O)CSC1=NCCS1`, the survival was 99% (inactive). Regarding `CC1CCN(c2nc3c(S(=O)(=O)c4ccccc4)nnn3c3ccsc23)CC1`, the survival was 113% (inactive). `CCCN(C(=O)c1coc(=O)c2ccccc12)c1ccccc1C`: the survival is 56% (active). For `CC(=O)Nc1cc(-c2ccc(Cl)cc2)[nH]n1` the value was 106% (inactive). For the compound `CCN(C(=O)c1cccs1)c1nnc(-c2cccc(C)c2)s1`, the survival was 93% (inactive). On to `CCc1nc2ccccc2n1CCCCOc1ccc(C)cc1`, for which the survival was 1% (active). Turning to `CN(C)CCNC(=O)Cn1c(=O)c2cccn2c2ccc(F)cc21`, the survival was 103% (inactive). `CCC(Sc1nc2ccncc2[nH]1)C(=O)Nc1cc(C)ccc1C` (stereo unspecified): the survival was 132% (inactive).

Take `CCCOc1ccc(/C=C/C(=O)Nc2sc3c(c2C(=O)OCC)CCC(C)C3)cc1OC` (stereo unspecified): the survival was 51% (inactive). As to `Cc1ccc(NC(=O)Cn2c(=O)ccc3cc(S(=O)(=O)N4CCCC4)ccc32)cc1C`, the survival was 98% (inactive). For `COc1ccc(NC(=O)CN2C(=O)CCn3nc(-c4cccn4C)cc32)cc1` the value was 81% (inactive); for `COc1ccc(NC(=O)CC2Nc3cccc4cccc(c34)NC2=O)cc1` (stereo unspecified), 41% (active); for `Cc1ccc(C)c(CN2C(=O)c3ccccc3S(=O)c3ccc(C(=O)NCCC4=CCCCC4)cc32)c1` (stereo unspecified), 52% (inactive). Then `Cc1nn2c(C)c(C(=O)N3CCN(c4ccccc4F)CC3)cnc2c1-c1ccc(F)cc1`, with 88% (inactive); and `COc1cc2c(-c3ccccc3C)nc3c(c(C)nn3-c3ccccc3)c2cc1OC`, with 35% (active); and `COc1cc2ccccc2cc1C(=O)Nc1ccc2oc(-c3ccc(F)cc3)nc2c1`, with 43% (active). As for `O=C(Nc1ccc2oc(-c3cccnc3)nc2c1)c1ccc(-c2ccccc2)o1`, the survival is 45% (active). On to `O=C(CSc1ncc(-c2ccccc2)[nH]1)Nc1ccc(Cl)cc1`, for which the survival was 36% (active). For `O=C(Nc1ccccc1C(F)(F)F)c1noc2c1CCCC2`, the survival was 63% (inactive). As for `CCc1nnc2c(Nc3cccc(C(C)=O)c3)nc3ccccc3n12`, the survival is 92% (inactive). For `COc1ccc(NC(=O)CCCSc2nc(-c3ccco3)cc(C(F)(F)F)n2)c(OC)c1` the value was 16% (active); for `COc1ccc(CNc2n[nH]c(-c3ccco3)n2)cc1OC`, 62% (active); for `O=C(O)CNC(=O)c1sc2ccccc2c1Cl`, 84% (inactive). Turning to `Cc1ccc(C)c(Nc2nnc(-c3ccc(C)c(S(=O)(=O)N4CCCCC4)c3)c3ccccc23)c1`, the survival is 119% (inactive).

Turning to `Cc1cccc(C(=O)Nc2ccc(OCc3cc(=O)n4ccc(C)cc4n3)cc2)c1`, the survival is 81% (inactive).

Turning to `Cc1cccc(CNC(=O)Cn2ccc3cc(S(=O)(=O)N4CCCC4)ccc32)c1`, the survival was 73% (inactive). For `COc1ccc(OC)c(-c2cc(C(=O)NC(C)c3ccccc3)no2)c1` (stereo unspecified), the survival is -14% (active). `COc1cccc(Nc2nnc(-c3cc4ccc(O)cc4oc3=O)s2)c1`: the survival was 85% (inactive). Then `O=C(CCc1ccccc1)N/N=C/c1ccco1`, with 104% (inactive).

As to `CC(=O)Nc1ccc(NC2OC(=O)c3ccccc32)cc1` (stereo unspecified), the survival is 50% (inactive).
